# The list is not random: actives were taken first. Their share in the collection is about 7.9%.
# Lassa entry inh: qHTS for Inhibitors of binding or entry into cells for Lassa Virus | Lassa virus pseudotype entry inhibition, cell reporter | Potency, µM (highest dose often 37.9 µM), hits mostly inhibitors | 1.2% of 300,000 active; calls by dose curve; tested in HEK293 cells; note: nearly all actives have a fitted effect of over 50% in size
# MARV entry inh: qHTS for inhibitors of binding or entry into cells for Marburg Virus; Marburg virus pseudotyped entry inhibition, cell reporter; 1.8% of 300,000 active; AID 540276, 2011; Potency, µM (top dose mostly 37.8 µM), most hits filed as inhibitors; calls by dose curve; tested in HEK293 cells
# FMDV antiviral: High Throughput Screening for Foot and Mouth Disease Virus Antivirals. FMDV antiviral cell-based qHTS. Potency, µM (series often up to 57.9 µM), usual class: inhibitors. 1.2% of 410,000 active. AID 1159524, 2015; calls by dose curve; tested in HEK293T cells; note: read-out not given here; nearly all actives have a fitted effect of over 45% in size
# HCMV inh: qHTS Assay for inhibitors of the human cytomegalovirus (HCMV) | 4.5% of 410,000 active | AID 1259415, 2018 | HFF cells, HCMV-luciferase reporter, 72 h; hits give low values | activity change, negative = inhibition, % at 57.5 µM; in the data active = activity change below about -60%; inconclusive = no clear call, values can overlap the other calls; inactive = above about -39%
#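 Inhibition of viral replication was scored as loss of reporter luminescence in HFFs infected with HCMV-luciferase (MOI 1 PFU/cell) for 72 h; compounds tested at 2 doses, normalized to buffer and Salinomycin controls.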
# HCV inhibitor: qHTS Assay for Inhibitors of Hepatitis C Virus (HCV); Huh7.5.1 HCVcc-Cre infection, luciferase reporter, 44 h; Potency, µM (series often up to 41.8 µM), most hits filed as inhibitors; 3.4% of 340,000 active; AID 651820, 2012; active = well fitted inhibition curve with a large enough effect; inconclusive = small, poorly fitted or top-dose-only effect, or another doubt; inactive = no such curve, though single readings can be large or run the other way
#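 Infectious HCV cell culture screen: compound-treated cells (1,000/well, pre-plated 4 h) are infected with HCVcc-Cre at roughly 0.5 moi and grown 44 h. Infection is quantified by luciferase signal after 15 min substrate incubation at room temperature.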
# Hits are given with their value; . = inactive; ? = inconclusive; / = no result shown; ! = a repeat was not active.
SMILES,Lassa entry inh,MARV entry inh,FMDV antiviral,HCMV inh,HCV inhibitor
N#CCCn1c(=O)c(-c2ccc(F)cc2)nc2cnc(N3CCOCC3)nc21,/,/,.,/,/
O=C(CCl)Nc1nc(-c2ccco2)c(-c2ccco2)s1,?,?,.,-69,?
O=C(C(Br)=Cc1ccccc1)c1ccccc1,?,5µM,25µM,-83,?
COc1ccc(CN2CCCC(C(=O)c3cccc(OC(C)C)c3)C2)cc1Cn1cccn1 (configuration not stated),/,/,?,.,11.2µM
Cc1ccc2nc(-c3ccccn3)c(Nc3ccccc3C)n2c1,?,.,?,-100,5µM
COc1ccc(OC)c(NC(=O)NCCc2c[nH]c3ccccc23)c1,/,/,.,-87,?
COC(=O)[C@@H]1[C@@H](CO)[C@@H]2Cn3c(cccc3=O)[C@H]1N2C,/,/,/,.,/
CC(C)(C)OC(=O)C[C@H]1C/C=C\C[C@@H](CC(=O)NCCO)C(=O)N[C@H](Cc2ccccc2)COC1=O,/,/,.,-61,.
CCOc1ccc(NC(=O)c2ccc(-c3csc(C)n3)cc2)cc1,.,.,.,.,?
Cc1ccc(S(=O)(=O)N2CCN(c3ccnc4cc(Cl)ccc34)CC2)cc1,.,5µM,.,-61,?
Cc1nc(-c2ccc(NC(=O)c3ccccc3C)cc2)cs1,?,?,.,.,?
COc1cc(CNCC2CCCO2)ccc1OCC(N)=O (configuration not stated),/,/,.,.,.
CCCCNC(=O)c1cnc2c(-c3ccc(OCC)c(OCC)c3)c(C)nn2c1-c1ccccc1,.,/,?,.,/
O=C(C=Cc1ccccn1)c1ccccc1,?,?,?,.,?
Cc1ccc(-c2nn(CC(=O)NCc3cc(-c4nn(C)c(=O)c5ccccc45)ccc3C)c(=O)c3ccccc23)cc1,?,3.2µM!,16µM,-95,?
CCc1ccc2oc(-c3cc(N)ccc3O)nc2c1,?,?,25µM,.,?
COc1ccc(OC)c(N(CC(=O)Nc2cccnc2)S(=O)(=O)c2ccc(OC)c(OC)c2)c1,.,2.8µM!,.,.,.
COc1ccccc1C1=NNC(=Nc2cccc(S(=O)(=O)N(C)C)c2)SC1,?,7.1µM,?,-80,13µM
CCCC1=Nc2cc(C(=O)NCCc3ccc(OCC)cc3)ccc2Sc2ccccc21,?,.,?,?,/
CC1CCCN(CCOCCOc2ccc(Cl)cc2Br)C1 (configuration not stated),?,4.6µM,.,.,.
CCCOc1ccc(C(=O)Nc2ccc(NC(=O)c3cccs3)cc2)cc1,.,.,.,.,.
CCOC(=O)C1(CCCc2ccccc2)CCN(C(=O)c2ocnc2C)CC1,2.8µM,.,.,.,.
CCc1cccc(C)c1NC(=O)Cn1ccn(-c2cccc(OC)c2)c(=O)c1=O,.,/,.,.,/
COc1ccccc1N1CCN(C(=O)CCCN2C(=O)c3cccc4cccc(c34)C2=O)CC1,.,?,?,.,8.91µM
COc1cccc(NC(=O)C2CCN(S(=O)(=O)c3c(C)noc3/C=C/c3cccs3)CC2)c1,.,?,?,?,/
SMILES,Lassa entry inh,MARV entry inh,FMDV antiviral,HCMV inh,HCV inhibitor
COC(=O)c1ccccc1NC(=S)N(Cc1ccc2c(c1)OCO2)Cc1cc2ccc(C)cc2[nH]c1=O,.,?,.,?,?
C=CCNC(=S)NNC(=O)C(CCC(C)C)CC(C)(C)O (configuration not stated),.,.,.,-107,.
Cn1ncc2c(N3CCN(c4ccc(Cl)c(Cl)c4)CC3)ncnc21,.,.,11.2µM,.,?
CCN(CCCn1c(SCC#N)nc2ccccc2c1=O)c1ccccc1,?,9.2µM,?,.,?
CC1CCCN(CCOCCOc2ccc(Br)cc2Cl)C1 (configuration not stated),?,16µM,?,-64,?
COc1ccccc1/C=C/C=C1\Oc2c(ccc(O)c2CN2CCN(CCO)CC2)C1=O,.,.,.,-93,.
COc1ccc(Nc2nccc3[nH]c(-c4ccccc4OC)cc23)cc1,/,/,/,.,/
CN(C)S(=O)(=O)N1CCC(Oc2ccc(C(=O)NCC(C)(C)CO)cc2)CC1,.,.,.,-63.7,.
COc1ccc(OC)c(S(=O)(=O)Nc2cc(OC)c(Cl)cc2OC)c1,.,?,.,.,.
C[C@@H]1CC[C@H]2C(=O)O[C@@H](Cc3ccccc3)CN2[C@@H]1c1ccc(Br)cc1,/,.,/,/,/
CCCCSC(=S)NC1CCS(=O)(=O)C1 (configuration not stated),.,?,.,-84,.
O=C(NCc1ccccc1)N1CCOCC1,/,/,.,.,.
CCOc1cc(CNCC2CCCO2)cc(Br)c1OCC(N)=O (configuration not stated),.,?,.,-69.1,.
Cc1ccc(C)c(CN2C(=O)c3ccccc3S(=O)c3ccc(C(=O)N4CCCCC4)cc32)c1 (configuration not stated),?,?,.,.,/
O=C1NC(=O)C2(CCCCC2C2CCCCC2)N1 (configuration not stated),.,.,.,.,.
C=CCc1cc(/C=N/NC(=O)CSc2nnc(CCCc3ccc(OC)cc3)o2)cc(OC)c1O,?,.,.,.,?
CCOC(=O)N/N=C1/C[C@@H](O)[C@@H](O)[C@@H]2[C@@H]3C(=O)N(C4CCCCC4)C(=O)[C@H]3CC[C@@H]12,/,.,/,/,/
COC(=O)[C@]1(C#N)CC(=O)N([C@H](c2ccccc2)[C@@H](O)c2ccccc2)[C@@H]1c1ccccc1,/,/,/,.,/
CCOC(=O)CC(NC(=O)C(Cc1ccc(N(CCCl)CCCl)cc1)NC(C)=O)C(=O)OCC (configuration not stated),?,?,.,-92.1,?
O=C(Nc1ccccc1F)c1ccc(C(=O)c2ccccc2)cc1,.,?,.,-72,.
Cc1nc(SCC(=O)Nc2c(C)n(C)n(-c3ccccc3)c2=O)c2cnn(-c3ccccc3)c2n1,/,/,?,.,25.1µM
CCOC(=O)c1c(C)[nH]c(C(=O)CSc2ccccc2)c1C,17.8µM,?,.,.,?
O=C(c1ccc(F)c(F)c1)N1CCOc2ccc(CN3CCN(Cc4ccccn4)CC3)cc2C1,/,/,.,/,/
Cc1cc(Nc2nc3ccccc3nc2Cl)n(-c2ccccc2C)n1,.,?,/,?,.
O=C(CSc1nnc(-c2cccs2)n1-c1ccccc1)N1CCCc2ccccc21,?,11.6µM,.,.,?
SMILES,Lassa entry inh,MARV entry inh,FMDV antiviral,HCMV inh,HCV inhibitor
O=S1CCCS[C@@H]1c1cccnc1 (some centres not stated),/,.,/,/,/
COc1ccc(OC)c(S(=O)(=O)NCCCN2CCCC2=O)c1,.,.,.,.,.
Cc1ccc(S(=O)(=O)N2CCOCC2)cc1NC(=O)CNCC1CCCCC1,.,.,.,.,.
Cc1ccc(CCNC(=O)Cn2nc(C)c3c(C)n(-c4ccc(C)cc4)nc3c2=O)cc1,.,/,?,.,/
CCOc1ccc(OCC(=O)N(CCC2=CCCCC2)c2c(N)n(Cc3ccccc3)c(=O)[nH]c2=O)cc1,/,/,/,-84,.
CCC1(CC)NC(=O)N(CC(=O)Nc2sc3c(c2C(N)=O)CCC3)C1=O,.,?,.,.,?
CCNc1nc(NC(C)C)nc(N(C#N)CCOc2ccccc2)n1,.,.,.,.,22µM
CC(=O)c1ccc(Oc2cc(C)nc(NCc3ccccc3)n2)cc1,?,?,.,.,13µM
COc1ccc(CC(=O)Nc2cccc(-c3csc(C)n3)c2)cc1,?,?,?,.,?

# Screening data from PubChem BioAssay.
